From PubChem
This is a sample that favours compounds with a hit; in the whole collection about 5.8% have one here.
Luciferase inh – inhibitors of firefly luciferase; P08659; purified firefly luciferase, luminescence, 8 min; Potency, µM (series often up to 57.1 µM), hits mostly inhibitors; 2.2% of 72,000 active; also: nearly all actives have a fitted effect of over 40% in size
Target sequence (P08659 whole entry, looked up): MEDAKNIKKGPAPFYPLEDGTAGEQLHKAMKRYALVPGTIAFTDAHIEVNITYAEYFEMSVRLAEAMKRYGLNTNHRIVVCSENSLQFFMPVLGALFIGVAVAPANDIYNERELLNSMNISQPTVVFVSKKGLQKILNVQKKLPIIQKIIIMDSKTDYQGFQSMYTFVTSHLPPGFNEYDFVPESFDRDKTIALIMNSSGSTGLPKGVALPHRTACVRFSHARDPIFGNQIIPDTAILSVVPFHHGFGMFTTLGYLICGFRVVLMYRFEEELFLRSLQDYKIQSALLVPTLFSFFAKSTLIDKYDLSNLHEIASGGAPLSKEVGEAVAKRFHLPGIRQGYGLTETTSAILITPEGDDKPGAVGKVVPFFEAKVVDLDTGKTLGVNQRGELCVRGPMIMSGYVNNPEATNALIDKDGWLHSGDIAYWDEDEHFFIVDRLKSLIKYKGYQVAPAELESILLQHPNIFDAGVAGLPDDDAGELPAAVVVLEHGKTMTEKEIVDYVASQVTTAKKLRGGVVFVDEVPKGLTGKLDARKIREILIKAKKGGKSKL
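Luminescence read-out after 8 min at room temperature; enzyme reaction used luciferin plus 10 uM ATP (linear range) in imidazole buffer pH 7.2 with KCl, MgCl2, Tween 20 and BSA. Each sample was run as a titration.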
GBA mod – alters purified human glucocerebrosidase activity | 1.1% of 48,000 active | AID 360 | Potency, µM | purified enzyme, resorufin glucoside fluorescence (screen aimed at inhibitors), 20 min | P04062; in the data active = potency below about 15 µM; inconclusive = mostly about 16 µM to 33 µM;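 also: the screen sought inhibitors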
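Compounds titrated against 0.2 nM normal enzyme, 30 uM resorufin beta-D-glucopyranoside substrate, citrate/phosphate buffer with taurocholate and tween-20, pH 5.9. Reaction ran 20 min at room temperature; fluorescence (Ex 548/Em 600) gave AC50.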
TSHR agonist – TSH receptor (human) agonism | AID 926 | P16473 | Potency, µM (titrated, usually from 57.1 µM), actives largely listed as activators | HEK293-CNG-TSHR cells (CNG channel as cAMP sensor), membrane potential dye, cAMP | 0.48% of 73,000 active; active = well fitted activation curve with a large enough effect in the main read-out, with a control signal flat, not every such curve was filed as active; inconclusive = small, poorly fitted or top-dose-only effect, or a change in a side signal; inactive = no such curve, though single readings can be large or run the other way; reference of the percent scale not stated here;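 also: the control signal comes from parental cells without the receptor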
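HEK 293 cells stably expressing TSHR and a modified CNG channel, with CNG-only parental cells as counterscreen, were preloaded 60 min at room temperature with membrane potential dye containing 100 uM RO 20-1724. Compound exposure was 30 min, and depolarization was read as fluorescence at 590 nm.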
HEK293 cAMP cs – raises cAMP in parental HEK293 cells, TSHR agonist counter-screen; Potency, µM (series often up to 57.1 µM), most hits filed as activators; 2.5% of 73,000 active; parental HEK293 CNG cAMP sensor, membrane potential fluorescence; AID 938; also: nearly all actives have a fitted effect of over 55% in size
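Counterscreen for endogenous-receptor signalling: CNG-channel HEK 293 cells report cAMP rise by membrane depolarization. After 60 min dye equilibration with 100 uM RO 20-1724, compounds incubated 30 min before bottom-read fluorescence at 590 nm.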
PK Bst – pyruvate kinase (B. stearothermophilus) modulation | purified pyruvate kinase, luminescence ATP production; ribose 5-phosphate activator present at AC10 | Potency, µM | 1.2% of 51,000 active; in the data active = potency below about 11 µM; inconclusive = mostly about 12 µM to 25 µM;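 the screen sought inhibitors and activators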
Numbers stand for hits; – = inactive; ? = inconclusive; · = no result given; [ ] = another dose, or the depositor's remark. Unless noted, calls follow the shape of the dose curve; as a rule, active = well fitted curve in the direction sought with a large enough effect; inconclusive = small, poorly fitted or top-dose-only effect, or another doubt; inactive = no such curve, though single readings can be large; an effect the other way counts as inactive or inconclusive.

SMILES	Luciferase inh	GBA mod	TSHR agonist	HEK293 cAMP cs	PK Bst
CC(=O)N1[C@H](C)C=C[C@]1(Cc1ccccc1)C(=O)NCc1ccc(C)o1	·	·	–	–	·
CCCOc1ccc2ccccc2c1/C=N/n1c(C)nnc1-n1nc(C)cc1C	–	·	?	3.98µM	·
Cc1ccc(S(=O)(=O)N2CCN(CCO)CC2)cc1-c1nnc2c3ccccc3c(C)nn12	–	–	16µM	–	–
O=C(O)/C=C(/C(=O)O)[C@]12CCN3CC4=CCO[C@@H]5CC(=O)N[C@@H]1[C@H]5[C@H]4C[C@H]32	–[11.4 µM]	·	–[11.4 µM]	–[11.4 µM]	·
Cc1cc(Cl)ccc1OCc1nc(-c2ccc(O)cc2)n[nH]1	?	?	–	–	·
COC(=O)c1ccc(CSc2nc3c(c(=O)n2-c2ccc(F)cc2)SCC3)o1	–	?	3.2µM	–	–
CC(C)CN1CCc2nc(-c3ccccc3)c3c(c2CC1)COC(C)C3 (stereo not given)	·	·	–[11.4 µM]	–[11.4 µM]	·
C=CCn1c(SCC(=O)c2ccccc2)nnc1-c1cc2ccccc2o1	–	–	?	32µM	–
C[C@@H]1C(=O)O[C@@H]2C[C@@]34[C@H]5C[C@@H](C(C)(C)C)[C@@]36[C@@H](OC(=O)[C@@H]6O)O[C@]4(C(=O)O5)[C@@]12O	–[11.4 µM]	·	–	–	·
O=C(Nc1ccc(NC(=O)C2CC2)nc1)c1ccncc1	–	?	–	–	–
COc1ccccc1CNc1ncnc2ccc(-c3ccc(N(C)C)cc3)cc12	–[2.29 µM]	·	?	–	·
Cc1ccc2nc(/C(C#N)=N/O)[nH]c2c1	25µM	–	–	–	·
CCNc1ncc2nc(-c3cccc(C#N)c3)c(=O)n(Cc3cccc(OC)c3)c2n1	–[11.4 µM]	·	–	–	·
COc1cc(N)c(Cl)cc1C(=O)N[C@H]1CCN(CCCOc2ccc(F)cc2)C[C@@H]1OC	–	·	?	–	·
COc1cccc(Nc2ncc3nc(C)c(=O)n(C)c3n2)c1	–[11.4 µM]	·	–	–	·
Cc1nc2nc(-c3ccccc3)cn2nc1C	13µM	–	?	?	–
CN1CCN(c2nc(C(N)=O)cc(-c3ccccc3)n2)CC1	–	·	·	·	11
Nc1ncnc2c1ncn2[C@H]1O[C@@H](C(=O)OCCO)[C@@H](O)[C@H]1O	–[11.4 µM]	·	–[11.4 µM]	–[11.4 µM]	·
COc1ccc2oc(-c3ccccc3)c(OC)c(=O)c2c1	–[11.4 µM]	·	?	40µM	·
COc1ccc(-c2noc(-c3ccccc3C(=O)NCc3ccco3)n2)cc1	–	–	?	16µM	–
CC(C)(C)c1cc(C(F)(F)F)nc(SCCCNC(=O)c2ccco2)n1	–	?	25µM	–	–
COCCN(CCOC)C(=O)c1cc2c(=O)n3ccccc3nc2s1	–	–	–	–	–
CCCC(=O)Nc1ccc(NC(=O)c2ccccc2Cl)nc1	–	·	–	–	–
COCc1cc(=O)n2c(-c3ccc(C)cc3)n[nH]c2n1	13µM	·	–[11.4 µM]	–	·
COC(=O)[C@@]1(Cc2ccccc2)[C@H]2c3cc(C(=O)N4CCCC4)n(Cc4ccccc4)c3C[C@H]2CN1C(=O)c1ccccc1	·	·	?	1.3µM	·
SMILES	Luciferase inh	GBA mod	TSHR agonist	HEK293 cAMP cs	PK Bst
O=C(Nc1ccc2c(c1)nc1n2CCN(C2CCCCC2)C1)c1ccco1	–	–	–	–	–
O=C(Nc1ccc2c(c1)nc1n2CCSC1)c1ccco1	6.3µM	·	–	–	4.6
CC(C)(C)n1nnnc1C(c1cccs1)N1CCCc2ccccc21 (stereo not given)	–	·	?	16µM	–
COc1ccc(C(=O)/C=C/N2CCCCC2)cc1OC	–	·	–[11.4 µM]	–[11.4 µM]	·
CC(C)C(=O)NC(=O)C1CCCN1C(=O)/C=C/c1ccccc1 (stereo not given)	·	·	–[11.4 µM]	–[11.4 µM]	·
Nc1nc(NCCc2ccc(O)cc2)nc2nc(-c3ccco3)nn12	–	·	–	–	·
c1coc(-c2nc3c4c5c(sc4ncn3n2)CCCC5)c1	–	–	?	?	–
COc1ccccc1NC(=O)CSc1nnc(-c2ccco2)n1Cc1ccco1	25µM	–	?	?	·
Cc1nn(Cc2ccccc2)c(Cl)c1C(=O)OCc1nnc(-c2ccccc2)o1	–	–	?	?	–
COc1ccc2cnn(CCOc3ccccc3)c(=O)c2c1OC	16µM	–	–	–	·
Nc1nc(-c2nc3ccccc3[nH]2)cs1	13µM	–	–	–	?
CCc1cc2c(c(CC)n1)CCC(=O)N2Cc1ccc(-c2ccccc2-c2nn[nH]n2)cc1	16µM	·	·	–	·
O=C(Nc1ccc(OC(=O)c2cccs2)cc1)c1ccco1	25µM	–	–	–	–
Cc1ccc(Cl)cc1N1CCN(Cc2nnnn2Cc2ccco2)CC1	–	–	?	7.9µM	–
COc1cccc(Nc2ncc3nc(C)c(=O)n(Cc4cccs4)c3n2)c1	–[11.4 µM]	·	?	3.2µM	·
CN(Cc1cccs1)c1ncnc2sccc12	–	–	?	16µM	–
CC(C)C(c1nnnn1C1CCCC1)N1CCc2ccccc21 (stereo not given)	–	·	?	?	–
CCOc1ccc(-c2nnc(NC(=O)c3ccc(OCC(C)C)c(OC)c3)o2)cc1	–	–	?	25µM	–
O=C(Nc1ccc(C(=O)Oc2ccccc2)c(O)c1)c1ccco1	25µM	–	–	–	–
CCCCNC(=O)c1ccc(Cc2nc3ccccc3[nH]2)cc1	·	·	–	–	·
CCOC(=O)C1=C(C)OC(N)=C(C#N)C1c1ccoc1 (stereo not given)	·	·	–	–	·
CCn1c(C)nc2cc(-c3nnc(-c4c(-c5ccccc5)noc4C)o3)ccc21	–	–	?	20µM	–
CCOc1ccc(NC(=O)c2ccco2)cc1	13µM	–	–	–	–
CCn1c2ccccc2c2nnc(SCC(=O)c3ccccc3)nc21	–	·	–	–	·
O=c1cnc2cnc(Nc3ccccc3)nc2n1Cc1cccs1	–[11.4 µM]	·	?	13µM	·
SMILES	Luciferase inh	GBA mod	TSHR agonist	HEK293 cAMP cs	PK Bst
CCOC(=O)Nc1ccc(C(=O)Oc2ccccc2)c(O)c1	–	?	–	–	·
Cc1ncoc1C(=O)Nc1ccc2c(c1)OCCO2	20µM	–	–	–	·
c1ccc(C(c2ccccc2)N2CC3(CCNCC3)C2)cc1	–[11.4 µM]	·	–	–	·
CCOc1ccc2nc(NCCNC(=O)CC)c(C#N)cc2c1	–	–	–	–	–
Clc1ccccc1CSc1nnc(-c2ccccn2)n1Cc1ccco1	–	·	–	–	–
COC(=O)c1[nH]c2ccc(C)cc2c1NC(=O)CN1CCCc2ccccc21	–	–	–	–	9.1
Cc1ccc(-c2nc3ccccc3[nH]2)s1	5µM	·	–	–	·
CN(CCc1ccc(Cl)c(Cl)c1)CCN1CCCCCC1	–	·	?	?	·
Cc1ccc(O)c(N=CC2=C(O)c3ccccc3C2=O)c1	25µM	·	–	–	·
Cc1ccccc1-n1c(C)nnc1SCc1nc2ccccc2s1	20µM	–	?	?	·
COC(=O)c1c(NC(=O)c2ccco2)sc(C)c1C	–	–	·	–	–
COc1cccc(NC(=O)c2oc3ccccc3c2NC(=O)C(C)(C)C)c1	–	·	?	1µM	–
COC(=O)N1CCC2(CCN(C(=O)Nc3ccc(OC)cc3)CC2)CC1	–[11.4 µM]	·	?	16µM	·
CC(=O)N1CCC2(CCCN(c3ccc(-c4ccccc4)cc3)C2)CC1	–[11.4 µM]	·	–	–	·
CN=CC1=C(O)c2ccccc2C1=O	–	–	?	?	·
Cc1nc(N2CCOCC2)c2cc(-c3ccccc3)sc2n1	?	·	?	25µM	?
CSc1nc(SCC(=O)NCc2ccco2)c2c3c(sc2n1)CN(C)CC3	–	–	–	–	–
